The source of these data is PubChem BioAssay (NCATS).

Several values for one entry are separate records, joined by “and”; a condition that tells them apart may be missing. Equal values may be shown once. Results filed as inconclusive are left out. Activity calls are given as the source filed them. Unless noted, the call rests on the fitted dose curve; in most records, active means well fitted curve in the direction sought with a large enough effect; inconclusive means small, poorly fitted or top-dose-only effect, or another doubt; inactive means no such curve, though single readings can be large; an effect the other way counts as inactive or inconclusive.

Assay [1] can be described thus: AP1 Signaling Pathway (AID 357; active means well fitted curve in either direction with a large enough effect, not every such curve was filed as active; further: on the % scale 0 is the no-effect control and ±100 the full control effect). As to conditions: ME-180 (cervical carcinoma) AP-1-bla reporter, EGF-induced, beta-lactamase ratio, 5 h. Put shortly: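 Read-out was the 460nm/530nm emission ratio (excitation 405nm) after CCF4 loading for 2.5 hours at room temperature. Cells carried an AP-1-driven beta-lactamase reporter, were stimulated with EC50 EGF plus compound for 5 hours, and AC50 values came from titrations.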

Assay [2] has as its target Cytochrome P450 3A4 (Homo sapiens) (UniProt P08684). Kind of assay: qHTS Assay for Activators of Cytochrome P450 3A4 (AID 885). Further: nearly all actives have a fitted effect of over 65% in size. The note with it: recombinant CYP3A4, Luciferin-PPXE luminescence, 60 min; series mostly up to 57.1 µM. In outline: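 Human CYP3A4 (20 nM) with Luciferin-PPXE at 25 uM (its KM) in 200 mM KPO4; 10 min compound preincubation, then NADPH regeneration and 60 min reaction at RT. Luciferin read by luminescence; normalized to 57 uM ketoconazole full inhibition.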
Background: Quantitative high-throughput screening tests each substance at several concentrations.

Assay [3] addresses Cytochrome P450 2D6 (Homo sapiens) (UniProt P10635). Description: qHTS Assay for Inhibitors and Substrates of Cytochrome P450 2D6 (AID 891). Further: potency means the concentration at half of the fitted maximal effect; nearly all actives have a fitted effect of over 60% in size. As to conditions: recombinant CYP2D6, luciferin-ME EGE luminescence; series mostly up to 57.1 µM. Put shortly:
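Human CYP2D6 (5 nM) with 30 uM Luciferin-ME EGE (at Km) in 100 mM KPO4, compound preincubated 10 min, then NADPH regeneration system for 60 min at room temperature. Luciferin read by luminescence; normalized to 1.43 uM quinidine.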

The target of assay [4] is Cytochrome P450 2C19 (Homo sapiens) (UniProt P33261). Kind of assay: qHTS Assay for Inhibitors and Substrates of Cytochrome P450 2C19 (AID 899). Further: nearly all actives have a fitted effect of over 60% in size. Further: potency means the concentration at half of the fitted maximal effect. The note with it: recombinant CYP2C19, luciferin-H EGE luminescence; series mostly up to 57.1 µM. Put shortly:
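NADPH-dependent conversion of Luciferin-H EGE (10uM, at KM) by 5nM enzyme in 50mM KPO4, 60 min at 37C following 10 min compound preincubation. Stopped with luciferin detection buffer; luminescence read after 20 min.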

In assay [5] the target is Muscarinic acetylcholine receptor M1 (Rattus norvegicus) (UniProt P08482). Description: qHTS Assay for Antagonists of Acetylcholine Muscarinic M1 Receptor: Measurement of IP-One Response (AID 944). Further: nearly all actives have a fitted effect of over 75% in size. Further: potency means the concentration at half of the fitted maximal effect. As to conditions: CHO-M1 cells, IP-One HTRF, antagonist mode; series mostly up to 46.1 µM. Put shortly:
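CHO cells expressing rat M1 receptor, recovered overnight, were pre-incubated 10 min with compound, then stimulated 30 min with carbachol at EC80 (200 nM) in LiCl-containing buffer, pH 7.4. IP1 accumulation was read by HTRF (620/665 nm).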

In assay [6] the target is Pyruvate kinase (Leishmania mexicana) (UniProt Q27686). Kind of assay: qHTS Validation Assay for Inhibitors of Leishmania Mexicana Pyruvate Kinase (AID 945).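 Further: 0% = DMSO only neutral control wells.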 The note with it: purified L. mexicana pyruvate kinase, enzyme activity, E451W mutant enzyme; series mostly up to 57.5 µM. In outline:
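Eight-point qHTS titrations in triplicate, data normalized to DMSO neutral control. Reaction: 0.2 nM LmPYK E451W mutant, 0.5 mM PEP, 0.1 mM ADP, 7 mM MgCl2, pH 7.2, one hour at room temperature; luminescent ATP detection.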

Assay [7] addresses Pyruvate kinase PKM (Homo sapiens) (UniProt P14618). Description: qHTS Assay for Activators of Human Muscle Pyruvate Kinase (AID 954; active means well fitted curve in the direction sought with a large enough effect, not every such curve was filed as active;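 further: 0% = uninhibited enzyme and -100% = no enzyme or full thiadiazolimine inhibition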). As to conditions: purified human muscle pyruvate kinase, luciferase-coupled luminescence, 1 h; series mostly up to 57.5 µM. Put shortly: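 Purified human PKM2 (0.1 nM) with 0.5 mM PEP (Km) and 0.1 mM ADP in 50 mM imidazole pH 7.2, KCl, MgCl2, 1 h at room temperature; ATP formed read by coupled luciferase luminescence. Normalized to no-enzyme/110 uM thiadiazolimine inhibition; 0.3 nM enzyme column for activation.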

Assay [8] concerns the target alpha-glucosidase (Oryza sativa, rice) (UniProt Q653V4). Description: Counterscreen for Glucocerebrosidase Inhibitors: qHTS Assay for Rice alpha-Glucosidase at pH 5.0 (AID 997).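 Further: 0% = full activity with enzyme and -100% = basal without enzyme.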 The note with it: rice alpha-glucosidase enzyme activity; series mostly up to 76.9 µM. Put shortly: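 Rice alpha-glucosidase (4 nM final) with 400 uM 4-methylumbelliferyl-alpha-D-glucopyranoside in citrate buffer pH 5.0, 20 min at room temperature, stopped at pH 10; fluorescence 365/440 nm, compounds 0.7 nM–77 uM, AC50 from Hill fits.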
On the technique in general: A counterscreen serves to expose hits that act by an unwanted route or on another target.

Assay [9] can be described thus: Primary qHTS for inhibitors of nuclear receptor binding SET domain protein 2 (NSD2) in an isogenic RCH-ACV NSD2 p.E1099K mutant (9B) (AID 1645876). Further: nearly all actives have a fitted effect of over 70% in size. Further: potency means the concentration at half of the fitted maximal effect. The note with it: RCH-ACV NSD2 E1099K (9B) viability, CellTiter-Glo, 72 h; series mostly up to 44.9 µM.
The nature of assay [10]: Primary qHTS for inhibitors of nuclear receptor binding SET domain protein 2 (NSD2) in an RCH-ACV wild type WT cells (2C) (AID 1645877). Further: nearly all actives have a fitted effect of over 70% in size. Further: potency means the concentration at half of the fitted maximal effect. As to conditions: RCH-ACV (leukaemia line) NSD2 WT (2C) viability, CellTiter-Glo, 72 h; series mostly up to 44.9 µM.
The target in assay [11] is Glutathione peroxidase 1 (Homo sapiens) (UniProt P07203). Kind of assay: Primary qHTS Assay for Inhibitors of Recombinant Selenoprotein Glutathione Peroxidase 1 (GPX1) (AID 1845191). Further: nearly all actives have a fitted effect of over 65% in size. As to conditions: recombinant GPX1, GR-coupled NADPH fluorescence, 15 min; series mostly up to 48.8 µM. In outline:
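Recombinant GPX1 (10 nM final) was preincubated with compound for 30 min at room temperature, then reacted with 1 mM GSH, 0.5 mM CHP, 0.5 mM NADPH and 100 nM glutathione reductase; NADPH fluorescence (340/450 nm) was read at 0 and 15 min.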

Assay [12] can be described thus: qHTS drug screen for cell cycle checkpoint inhibitors in PARPi-resistant BRCA-mutant ovarian cancer cell lines. (AID 1963452; calls by dose curve). As to conditions: PEO1/OlaR viability, CellTiter-Glo luminescence, 96 h, stronger effect = lower value. In outline:
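PEO1, PEO4 and PEO1/OlaR ovarian cancer cells, 600 per well, exposed 96 h at 37C to a dilution series. Viability read by CellTiter-Glo luminescence, normalized to DMSO and empty wells; activity summarized as Z-AUC.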

The nature of assay [13]: NFAT Signaling Pathway (AID 444; active means well fitted curve in either direction with a large enough effect, not every such curve was filed as active;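 further: carbachol stimulus at about its EC50 of 1 µM final; on the % scale 0 is the no-effect control and ±100 the full control effect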). The note with it: Jurkat NFAT-bla M1, carbachol, beta-lactamase ratio, 5 h. Put shortly:
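Jurkat cells carrying an NFAT-driven β-lactamase reporter and co-transfected muscarinic M1 receptor were treated with compound plus carbachol (1 uM final, an EC50 level) for 5 h at 37 °C. CCF4 loading followed for 1 h at RT; 460/530 nm ratio gave %activity.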

Assay [14] is described as follows: qHTS Assay for Identification of Small Molecule Agonists for Thrombopoietin (TPO) Signaling Pathway (AID 917). Further: on the % scale 0 is the no-effect control and ±100 the full control effect. The note with it: TPO signaling pathway reporter cells, agonist qHTS, stimulated with TPO at its EC50; series mostly up to 38.5 µM. Put shortly:
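Murine Ba/F3 cells expressing human TPO receptor and GPIIb-promoter luciferase, IL-3-starved overnight, given compound plus TPO at 26 pM (EC50). After 24 h at 37 C, 5% CO2, luminescence read.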

Assay [15] concerns the target Cytochrome P450 2C9 (Homo sapiens) (UniProt P11712). Description: qHTS Assay for Inhibitors and Substrates of Cytochrome P450 2C9 (AID 883). Further: nearly all actives have a fitted effect of over 60% in size. Further: potency means the concentration at half of the fitted maximal effect. On activity change, negative = inhibition: on the % scale 0 is the no-effect control and ±100 the full control effect. The note with it: recombinant CYP2C9, luciferin-H luminescence, 60 min; series mostly up to 57.1 µM. Put shortly:
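A luminogenic readout tracked human CYP2C9 (10nM) converting deoxyluciferin (100uM, at KM) in 25mM KPO4 during 60 min at 37C with regenerated NADPH. Values normalized to 57uM sulphaphenazole as complete inhibition.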

Assay [16] concerns the target Cytochrome P450 3A4 (Homo sapiens) (UniProt P08684). Description: qHTS Assay for Inhibitors and Substrates of Cytochrome P450 3A4 (AID 884). Further: on the % scale 0 is the no-effect control and ±100 the full control effect; nearly all actives have a fitted effect of over 50% in size. As to conditions: recombinant CYP3A4, Luciferin-PPXE luminescence; series mostly up to 57.1 µM. In outline:
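20 nM human CYP3A4 with 25 uM Luciferin-PPXE (at KM) in 200 mM KPO4, preincubated 10 min with compound; NADPH regeneration started a 60 min RT reaction. Luciferin detected by luminescence, normalized to 57 uM ketoconazole as full inhibition.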

The mark [17] stands for this setting: measured here: PEO1 parental Z-AUC.

Sequence of Glutathione peroxidase 1 (Homo sapiens) (P07203 whole entry, looked up): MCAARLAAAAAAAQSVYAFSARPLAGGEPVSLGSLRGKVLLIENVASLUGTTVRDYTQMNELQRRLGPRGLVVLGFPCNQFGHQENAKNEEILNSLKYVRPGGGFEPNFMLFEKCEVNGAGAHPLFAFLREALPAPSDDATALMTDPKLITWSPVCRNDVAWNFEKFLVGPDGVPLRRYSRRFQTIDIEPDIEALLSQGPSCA
Sequence of Cytochrome P450 2D6 (Homo sapiens) (P10635 whole entry, looked up): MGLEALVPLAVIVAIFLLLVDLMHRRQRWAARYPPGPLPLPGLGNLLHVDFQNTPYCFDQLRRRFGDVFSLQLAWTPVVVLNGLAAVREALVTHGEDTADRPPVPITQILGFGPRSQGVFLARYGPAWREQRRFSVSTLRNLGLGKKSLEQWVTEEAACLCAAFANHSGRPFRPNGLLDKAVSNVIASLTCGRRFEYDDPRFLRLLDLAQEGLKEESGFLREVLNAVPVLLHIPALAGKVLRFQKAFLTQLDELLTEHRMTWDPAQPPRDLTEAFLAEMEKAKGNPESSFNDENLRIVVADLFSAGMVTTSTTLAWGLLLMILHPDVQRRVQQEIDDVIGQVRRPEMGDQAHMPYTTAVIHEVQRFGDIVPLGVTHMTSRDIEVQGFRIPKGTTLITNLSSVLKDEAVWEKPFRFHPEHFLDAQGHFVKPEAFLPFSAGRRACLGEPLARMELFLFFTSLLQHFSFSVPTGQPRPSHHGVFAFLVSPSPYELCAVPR
Sequence of Pyruvate kinase PKM (Homo sapiens) (P14618 whole entry, looked up): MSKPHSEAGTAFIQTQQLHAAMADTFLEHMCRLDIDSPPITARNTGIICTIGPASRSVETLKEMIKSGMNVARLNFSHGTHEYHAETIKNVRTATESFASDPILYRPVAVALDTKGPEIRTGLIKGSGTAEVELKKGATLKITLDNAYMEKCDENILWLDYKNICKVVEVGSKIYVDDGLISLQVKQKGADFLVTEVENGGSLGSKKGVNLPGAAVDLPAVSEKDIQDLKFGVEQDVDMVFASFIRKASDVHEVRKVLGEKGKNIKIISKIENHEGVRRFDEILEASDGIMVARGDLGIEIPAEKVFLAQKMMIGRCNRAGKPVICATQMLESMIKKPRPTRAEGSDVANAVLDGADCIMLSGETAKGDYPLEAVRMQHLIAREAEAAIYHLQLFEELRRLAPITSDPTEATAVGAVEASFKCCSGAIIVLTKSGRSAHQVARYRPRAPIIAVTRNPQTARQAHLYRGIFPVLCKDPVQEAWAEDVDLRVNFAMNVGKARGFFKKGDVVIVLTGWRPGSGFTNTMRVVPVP
Sequence of Muscarinic acetylcholine receptor M1 (Rattus norvegicus) (P08482 whole entry, looked up): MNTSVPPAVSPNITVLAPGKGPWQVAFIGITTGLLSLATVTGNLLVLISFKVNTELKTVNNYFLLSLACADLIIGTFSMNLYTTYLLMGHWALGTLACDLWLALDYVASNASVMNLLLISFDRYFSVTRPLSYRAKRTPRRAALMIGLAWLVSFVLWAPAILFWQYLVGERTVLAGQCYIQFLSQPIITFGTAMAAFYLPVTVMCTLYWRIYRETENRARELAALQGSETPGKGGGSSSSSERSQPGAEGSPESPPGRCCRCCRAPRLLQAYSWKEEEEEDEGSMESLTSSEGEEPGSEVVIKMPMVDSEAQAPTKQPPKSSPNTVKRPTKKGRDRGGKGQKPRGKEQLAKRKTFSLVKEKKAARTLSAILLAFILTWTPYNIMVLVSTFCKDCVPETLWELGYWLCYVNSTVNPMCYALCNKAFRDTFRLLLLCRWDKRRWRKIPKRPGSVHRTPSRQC
Sequence of Cytochrome P450 3A4 (Homo sapiens) (P08684 whole entry, looked up): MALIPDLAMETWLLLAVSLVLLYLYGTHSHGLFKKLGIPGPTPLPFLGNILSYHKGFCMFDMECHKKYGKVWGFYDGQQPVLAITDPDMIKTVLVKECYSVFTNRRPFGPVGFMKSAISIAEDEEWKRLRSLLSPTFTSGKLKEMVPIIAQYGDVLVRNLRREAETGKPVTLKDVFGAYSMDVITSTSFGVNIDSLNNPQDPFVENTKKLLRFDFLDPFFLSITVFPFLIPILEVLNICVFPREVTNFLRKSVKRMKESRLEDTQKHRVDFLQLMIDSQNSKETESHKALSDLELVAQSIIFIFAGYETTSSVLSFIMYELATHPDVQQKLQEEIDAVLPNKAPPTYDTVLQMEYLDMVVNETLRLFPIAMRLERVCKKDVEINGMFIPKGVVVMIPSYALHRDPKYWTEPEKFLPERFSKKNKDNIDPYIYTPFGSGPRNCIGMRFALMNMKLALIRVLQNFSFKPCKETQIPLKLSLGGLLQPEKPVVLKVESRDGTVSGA
Sequence of Pyruvate kinase (Leishmania mexicana) (Q27686 2-499 E452W): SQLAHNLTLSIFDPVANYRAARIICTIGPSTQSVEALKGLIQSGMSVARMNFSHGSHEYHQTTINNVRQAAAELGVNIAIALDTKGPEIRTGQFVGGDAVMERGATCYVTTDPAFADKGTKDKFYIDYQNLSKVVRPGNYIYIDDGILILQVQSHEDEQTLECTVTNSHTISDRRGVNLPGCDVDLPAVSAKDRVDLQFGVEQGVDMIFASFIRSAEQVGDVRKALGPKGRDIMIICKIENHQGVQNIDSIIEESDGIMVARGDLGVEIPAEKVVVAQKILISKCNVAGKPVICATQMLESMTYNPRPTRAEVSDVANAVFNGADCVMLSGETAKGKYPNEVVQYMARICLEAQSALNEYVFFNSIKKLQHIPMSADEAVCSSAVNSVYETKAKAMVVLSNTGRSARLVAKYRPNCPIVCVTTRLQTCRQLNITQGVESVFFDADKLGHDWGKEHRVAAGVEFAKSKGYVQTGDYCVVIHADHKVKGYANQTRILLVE
Sequence of Cytochrome P450 2C9 (Homo sapiens) (P11712 whole entry, looked up): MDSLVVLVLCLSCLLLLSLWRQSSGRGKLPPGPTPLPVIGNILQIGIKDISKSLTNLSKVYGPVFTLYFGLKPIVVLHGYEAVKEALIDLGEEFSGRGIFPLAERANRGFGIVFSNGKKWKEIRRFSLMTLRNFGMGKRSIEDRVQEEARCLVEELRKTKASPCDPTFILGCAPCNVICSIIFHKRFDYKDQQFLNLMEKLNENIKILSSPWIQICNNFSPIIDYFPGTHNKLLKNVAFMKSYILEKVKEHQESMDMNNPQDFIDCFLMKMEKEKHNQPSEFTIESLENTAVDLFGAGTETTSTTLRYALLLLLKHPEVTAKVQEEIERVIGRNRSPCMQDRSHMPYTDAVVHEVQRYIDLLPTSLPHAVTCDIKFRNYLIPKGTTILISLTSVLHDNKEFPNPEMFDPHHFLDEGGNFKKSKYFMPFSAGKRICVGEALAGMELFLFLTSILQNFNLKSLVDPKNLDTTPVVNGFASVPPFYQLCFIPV
Sequence of Cytochrome P450 2C19 (Homo sapiens) (P33261 whole entry, looked up): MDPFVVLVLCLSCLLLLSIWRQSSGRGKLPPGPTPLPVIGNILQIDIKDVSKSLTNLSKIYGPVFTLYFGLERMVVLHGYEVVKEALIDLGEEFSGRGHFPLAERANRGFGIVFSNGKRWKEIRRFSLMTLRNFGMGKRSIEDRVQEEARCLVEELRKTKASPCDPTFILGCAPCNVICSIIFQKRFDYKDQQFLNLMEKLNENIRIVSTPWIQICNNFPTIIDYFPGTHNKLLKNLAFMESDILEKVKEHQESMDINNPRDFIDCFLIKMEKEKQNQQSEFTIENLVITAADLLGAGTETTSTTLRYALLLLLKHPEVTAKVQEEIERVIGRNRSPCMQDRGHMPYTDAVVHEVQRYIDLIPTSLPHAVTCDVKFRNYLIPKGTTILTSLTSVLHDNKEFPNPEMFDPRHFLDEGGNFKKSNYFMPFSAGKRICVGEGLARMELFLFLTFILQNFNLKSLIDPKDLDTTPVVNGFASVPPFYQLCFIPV

With `CSc1ccc2c(c1)[C@H](N1CCN(C)CC1)Cc1ccccc1S2`, the activity change, negative = inhibition in [1] (at 17.2 µM (top of the series)) was 22.7% (inactive); in assay [1] (at 38 µM (top of the series)) it was 16% (inactive). The Potency result in assay [2] and in assay [6] was “inactive” in each case. Also, the Potency in assay [3] is 3.98 µM (active) and 1.58 µM (active) and 316 nM (active); in [4], 7.94 µM (active); in assay [5], 5.62 µM (active). The result in assay [7] and in [8] was inactive.

`CNC(=O)[C@H]1O[C@@H](n2cnc3c(NCc4cccc(I)c4)nc(Cl)nc32)[C@H](O)[C@@H]1O`: the Potency entry in [9], in [10] and in assay [11] was “inactive” each time. The Z-AUC in [12] was 0.981 (inactive); in assay [12] (setting [17]), 0.685; in [12] (measured here: PEO4 Z-AUC) it was 0.71.

As for `NC(N)=NN=Cc1c(Cl)cccc1Cl`, the activity change, negative = inhibition in [1] (at 17.2 µM (top of the series)) was -2.9% (inactive); in assay [1] (at 38 µM (top of the series)) it was 4.65% (inactive); in [13] (at 17.2 µM (top of the series)) it was -0.975% (inactive); in assay [13] (at 38 µM (top of the series)) it was -1.48% (inactive). The Potency result in assay [14], in assay [5] and in assay [6] was “inactive” throughout. Also, the outcome in assay [7] and in assay [8] was inactive.

In the case of `CC(N)=NCCC[C@H](N)C(=O)O`, the activity change, negative = inhibition in assay [1] (at 38 µM (top of the series)) was -5.19% (inactive); in [13] (at 38 µM (top of the series)), 5.13% (inactive). Further, the Potency entry in assay [14], in assay [5] and in [6] was “inactive” each time. Further, the call in assay [7] and in assay [8] was inactive.

For `Cc1ccc(NS(=O)(=O)c2cc3c(cc2N[C@@H](C)CO)NC(=O)CC3)cc1Cl`, the Potency entry in [11] is “inactive”.

Consider `CCCn1c(=O)[nH]c2nc(-c3ccc(S(=O)(=O)O)cc3)[nH]c2c1=O`, for which the Potency result in [15] and in assay [16] was “inactive” in each case. Besides, the Potency in assay [3] was 7.94 µM (active).

`C=CCN(/C=C1\C(=O)OC(COC)C2(C)C1=C(O)C(=O)C1=C2C(OC(C)=O)CC2(C)C(=O)CCC12)CC=C` (stereo not given): the Potency in [9] was 9.2 µM (active); in assay [10], 11.6 µM (active).

Regarding `COc1ccc2c(c1)CC[C@@H]1[C@@H]2CC[C@]2(C)[C@@H](NCCCCCCN3C(=O)C=CC3=O)CC[C@@H]12`, the Potency in assay [9] was 13.2 µM (active); in assay [10], 5.25 µM (active). Moreover, in assay [11], the Potency entry was “inactive”. Further, the values for the Z-AUC in [12], in assay [12] (setting [17]) and in assay [12] (measured here: PEO4 Z-AUC) were 0.11 (inactive), 0.00217 and 0.205, respectively.

Consider `OC(CN1CCNCC1)Cn1c2ccc(Br)cc2c2cc(Br)ccc21` (stereo not given), for which the Potency result in assay [2] was “inactive”.

For the molecule `CC(N)=NCc1cccc(CN)c1`, the activity change, negative = inhibition in [1] (at 38 µM (top of the series)) was -2.56% (inactive); in assay [13] (at 38 µM (top of the series)), -2.12% (inactive). In addition, the Potency result in assay [2], in assay [14], in assay [5] and in assay [6] was “inactive” in each case. For the same molecule, the result in assay [7] and in [8] was inactive.

Turning to `CSc1cc2c(cc1C(F)(F)F)N(C(=O)Nc1cccnc1)CC2`, in assay [15], the Potency was 0.0063 µM (active). Besides, in [2], the Potency entry is “inactive”.

With `C=C[C@H]1CN2CCC1C[C@@H]2C(O)c1ccnc2ccc(OC)cc12` (stereo not given in full), the Potency entry in assay [10] was “inactive”.

As for `CN(C)CCCSc1ccccc1NC(=O)/C=C\c1ccccc1`, the Potency result in [15] and in [4] was “inactive” throughout. Besides, in [3], the Potency is 0.316 µM (active).

With `N[C@H](Cc1cnc[nH]1)C(=O)O`, the Potency result in [16] and in assay [11] was “inactive” in each case.
